CtBP-E1A blk = CtBP/E1A binding inhibition; AlphaScreen GST-E1A/His-CtBP binding, 1536-well; hits give low values; activity change, % (no concentration beside the values); 340,000 compounds, 0.49% hits; in the data active means activity change below about -65%; inconclusive means mostly about -30% to -63%
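Homogeneous bead-based format: GST-tagged E1A captured on glutathione donor beads, His-tagged CtBP on nickel acceptor beads; compounds precede bead addition by 2 h at 37 °C.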
DT40 TDP1 no CPT = qHTS for Inhibitors of human tyrosyl-DNA phosphodiesterase 1 (TDP1): qHTS in cells in absence of CPT | DT40 Tdp1-/- hTDP1 cells, no CPT, ATP luminescence, 48 h | Potency, µM (top dose mostly 46.2 µM), usual class: inhibitors | 420,000 compounds, 15% hits; further: nearly all actives have a fitted effect of over 55% in size
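Chicken DT40 Tdp1-/- cells stably complemented with human TDP1 were seeded at 400 cells/well with DMSO in place of 20 nM camptothecin. After compound pinning, cells grew at least 48 hr at 37 °C; viability read by CellTiter-Glo luminescence.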
Six1-Eya2 inh = inhibitors of human Six1/Eya2 interaction. Q15475+O00167. AlphaScreen GST-Six1/His-Eya2 binding, biochemical; hits give low values. activity change, % (concentration not given with the values). 360,000 compounds, 0.56% hits; in the data active means activity change below about -65%; inconclusive means mostly about -30% to -63%
Target sequence (O00167 whole entry, looked up): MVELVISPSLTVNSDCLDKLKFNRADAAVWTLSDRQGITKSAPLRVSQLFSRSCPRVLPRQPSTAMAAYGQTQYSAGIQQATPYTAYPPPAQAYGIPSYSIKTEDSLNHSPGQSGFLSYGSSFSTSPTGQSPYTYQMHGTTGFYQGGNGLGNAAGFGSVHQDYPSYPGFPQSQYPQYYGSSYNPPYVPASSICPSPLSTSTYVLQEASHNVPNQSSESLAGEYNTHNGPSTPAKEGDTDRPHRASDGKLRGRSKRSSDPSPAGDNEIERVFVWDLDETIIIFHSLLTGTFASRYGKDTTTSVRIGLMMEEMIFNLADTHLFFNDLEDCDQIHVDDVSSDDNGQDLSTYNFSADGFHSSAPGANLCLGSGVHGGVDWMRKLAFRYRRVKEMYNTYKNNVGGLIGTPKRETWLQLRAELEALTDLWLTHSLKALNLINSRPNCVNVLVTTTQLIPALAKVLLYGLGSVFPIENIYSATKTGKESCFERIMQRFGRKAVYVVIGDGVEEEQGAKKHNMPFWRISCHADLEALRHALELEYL
Target sequence (Q15475 whole entry, looked up): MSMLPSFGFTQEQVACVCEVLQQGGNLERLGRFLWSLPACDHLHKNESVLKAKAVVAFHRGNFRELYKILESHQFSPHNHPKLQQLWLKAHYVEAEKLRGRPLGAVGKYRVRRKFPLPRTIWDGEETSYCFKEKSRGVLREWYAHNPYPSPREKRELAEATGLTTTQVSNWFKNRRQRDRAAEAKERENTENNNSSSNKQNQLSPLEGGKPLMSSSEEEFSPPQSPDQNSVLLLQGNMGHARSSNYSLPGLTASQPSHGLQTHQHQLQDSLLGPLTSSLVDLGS
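GST-Six1 + His-Eya2 (5X stock: 250/500 nM); Tris pH 8.0, 300 mM NaCl, 0.05% BSA, 0.02% Tween 20; GSH donor/Ni acceptor beads; 1 h 37 °C dark; AlphaScreen readout.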
IL-1B inflam inh = blocks inflammasome-driven IL-1 beta release | 360,000 compounds, 4.7% hits | activity change, % at 57.5 µM | THP-1 LPS/ATP IL-1B secretion, AlphaLISA, 16 h; hits give low values | AID 743279; in the data active means activity change below about -50%; inconclusive means mostly about -30% to -49%
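THP-1 cells pretreated 1 hr with compounds (up to 57.5 uM final), then stimulated with LPS (250 ng/mL final) plus ATP (1.25 mM final); secreted IL-1B measured by AlphaLISA after 16 hr, decreased signal indicating inhibition.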
TDP1 inh = blocks human tyrosyl-DNA phosphodiesterase 1; recombinant TDP1, AlphaScreen DNA substrate cleavage; 350,000 compounds, 0.28% hits; Potency, µM (series often up to 130 µM), hits mostly inhibitors; further: nearly all actives have a fitted effect of over 40% in size
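Tdp1 1 nM final; 15 min RT w/ cpd; substrate 15 nM, 5 min; beads 10 ug/ml, 10 min; AlphaScreen read. Neg ctrl: no enzyme.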
DT40 TDP1 CPT = DT40-hTDP1 cell growth loss with CPT; chicken DT40 Tdp1-/-;hTDP1 cells + 20 nM CPT, ATP luminescence, 48 h; Potency, µM (top dose mostly 46.2 µM), usual class: inhibitors; 420,000 compounds, 12% hits; AID 686979; further: nearly all actives have a fitted effect of over 55% in size
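Chicken DT40 Tdp1-/- cells stably complemented with human TDP1 were seeded at 400 cells/well in medium containing 20 nM camptothecin, exposed to pin-transferred compounds, and grown at 37 °C for at least 48 hr. Viability was read as ATP luminescence.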
Each line names hits and unclear results; the compound was inactive in the other large screens. A selection: hits, their analogues and other compounds. The true share with any hit is near 18%. Unless noted, the call rests on the fitted dose curve; in most records, active means well fitted curve in the direction sought with a large enough effect; inconclusive means small, poorly fitted or top-dose-only effect, or another doubt; inactive means no such curve, though single readings can be large; an effect the other way counts as inactive or inconclusive.

Cc1ccc(CCNC(=O)C(C)n2nc(C)c3c(C)n(-c4ccc(C)cc4)nc3c2=O)cc1 (stereo not drawn)	DT40 TDP1 no CPT 21µM, DT40 TDP1 CPT 21µM (no result: CtBP-E1A blk, Six1-Eya2 inh, IL-1B inflam inh)
CC(C)c1ccccc1-n1c(SCC(=O)N2CCc3ccccc3C2)nc2ccccc2c1=O	DT40 TDP1 no CPT 23µM, IL-1B inflam inh inconclusive, DT40 TDP1 CPT inconclusive
CCOC(=O)c1cnc2ccc(C)cc2c1N(C)Cc1ccccc1	DT40 TDP1 no CPT inconclusive, IL-1B inflam inh -68, DT40 TDP1 CPT inconclusive (no result: TDP1 inh)
Cc1nn(Cc2ccccc2)c(=O)c2nn(-c3ccc(Cl)cc3)c(C)c12	DT40 TDP1 no CPT 21µM, IL-1B inflam inh -70, DT40 TDP1 CPT inconclusive
COC(=O)CSC1=C(C#N)C(=O)NC(c2ccccc2)S1 (stereo not drawn)	DT40 TDP1 no CPT 2.06µM, IL-1B inflam inh inconclusive, DT40 TDP1 CPT 2.59µM
O=c1oc(-c2ccc(F)cc2)nc2ccsc12	none
C[C@H]1COc2cc(N3CC[C@H](O)C3)ccc2S(=O)(=O)N1	none (no result: TDP1 inh)
COc1ccccc1N1CCN(C(=O)C2CCN(S(=O)(=O)N3CCOCC3)CC2)CC1	none
O=C(Nc1nc(-c2ccc(Br)cc2)ns1)c1ccc(F)cc1	DT40 TDP1 no CPT 18.4µM, DT40 TDP1 CPT inconclusive (no result: CtBP-E1A blk, Six1-Eya2 inh, IL-1B inflam inh)
COc1cc2c(NC3CCN(C)CC3)nc(N3CCCCC3)nc2cc1OCCOCCN1CCCC1	DT40 TDP1 no CPT inconclusive, DT40 TDP1 CPT 13µM (no result: CtBP-E1A blk, Six1-Eya2 inh, IL-1B inflam inh, TDP1 inh)
CCc1c(C)nc2nncn2c1NCc1ccc(OC)cc1	DT40 TDP1 no CPT 18µM, DT40 TDP1 CPT 16µM (no result: CtBP-E1A blk, Six1-Eya2 inh, IL-1B inflam inh)
COc1cc(N(C(=O)Cc2cccs2)C(C(=O)NC2CCCCC2)c2cccc(OC)c2OC)ccc1-n1cnnn1 (stereo not drawn)	DT40 TDP1 no CPT 25.9µM, DT40 TDP1 CPT 11.6µM
CC(=NNS(=O)(=O)c1ccc(C)cc1)c1ccncc1	IL-1B inflam inh inconclusive (no result: TDP1 inh)
CCc1ccc(Sc2cc(C(=O)NCCCN3CCCC(C)C3)c3ccccc3n2)cc1 (stereo not drawn)	DT40 TDP1 no CPT inconclusive, DT40 TDP1 CPT inconclusive (no result: CtBP-E1A blk, Six1-Eya2 inh, IL-1B inflam inh)
CCOC(=O)Cn1nnnc1CN(Cc1cccs1)Cc1cc2cc(C)ccc2[nH]c1=O	DT40 TDP1 no CPT inconclusive, DT40 TDP1 CPT inconclusive
CCOc1ccc2nc(N3CCCC(C(=O)Nc4cccc(Cl)c4C)C3)sc2c1 (stereo not drawn)	DT40 TDP1 no CPT inconclusive, DT40 TDP1 CPT inconclusive (no result: CtBP-E1A blk, Six1-Eya2 inh, IL-1B inflam inh)
CC(NC(=S)Nc1ccc(OC(F)F)cc1OC(F)F)C(C)(C)C (stereo not drawn)	DT40 TDP1 no CPT inconclusive, IL-1B inflam inh -90.7, DT40 TDP1 CPT inconclusive
O=C(NCCCN1CCOCC1)c1ccc2c(c1)N(Cc1ccc(Cl)cc1)C(=O)c1ccccc1S2=O (stereo not drawn)	DT40 TDP1 no CPT inconclusive, DT40 TDP1 CPT inconclusive (no result: CtBP-E1A blk)
O=C1c2ccccc2/C(=C\C#Cc2ccccn2)N1c1ccccc1	DT40 TDP1 no CPT inconclusive, IL-1B inflam inh -100, DT40 TDP1 CPT inconclusive
CCN(CC)c1ccc(NC(=O)COC(=O)CCC(=O)c2ccc(F)cc2)cc1	CtBP-E1A blk inconclusive, Six1-Eya2 inh inconclusive
CCc1ccccc1NC(=O)Cn1c(=O)n(-c2ccc(C)c(C)c2)c(=O)c2oc3ccccc3c21	DT40 TDP1 no CPT inconclusive, DT40 TDP1 CPT 15µM (no result: CtBP-E1A blk, Six1-Eya2 inh, IL-1B inflam inh)
CCc1ccccc1NC(=O)C(Cc1cccc(OC)c1OC)c1nn[nH]n1 (stereo not drawn)	none
O=C(CN1C(=O)c2ccc([N+](=O)[O-])cc2C1=O)NCCC1=CCCCC1	none (no result: TDP1 inh)
Cc1cnc(C)c(N2CCC(C(=O)NC(C)c3cccs3)CC2)n1 (stereo not drawn)	none
CCOc1ccc2nc(N3CCCC(C(=O)NCc4ccccc4OC)C3)sc2c1 (stereo not drawn)	DT40 TDP1 no CPT 23µM, DT40 TDP1 CPT inconclusive (no result: CtBP-E1A blk, Six1-Eya2 inh, IL-1B inflam inh)
Cc1cccc(C)c1NC(=O)CS(=O)CC(=O)Nc1ccc(N2CCOCC2)cc1 (stereo not drawn)	none
N#Cc1cccc(NC(=O)c2cc(C3CCCCN3C(=O)c3ccccc3)on2)c1 (stereo not drawn)	DT40 TDP1 no CPT 10.3µM, DT40 TDP1 CPT 18.4µM (no result: TDP1 inh)
Cc1ccc(OCCCCNC(C)c2ccccc2)c(C)c1 (stereo not drawn)	DT40 TDP1 no CPT inconclusive, IL-1B inflam inh -91, DT40 TDP1 CPT inconclusive (no result: TDP1 inh)
